Results filed as inconclusive are left out. The source made the active and inactive calls.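 The calls were made as follows, unless noted: active = normalized viability below 100% at a tested concentration; inactive = the rest.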
How the values were obtained:
[1] = viability loss in pontine glioma line – cell-based, SU-DIPG-XIII, MIPE4.0, CellTiter-Glo, qHTS, dose response (AID 1347061; cut-off not given, nearly all actives have AC50 up to about 37 µM;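 also: cells exposed to compound for 48 hours before readout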); conditions: CellTiter-Glo ATP luminescence
[2] = viability loss in pontine glioma line – cell-based, JHH-DIPG-1, MIPE4.0, CellTiter-Glo, qHTS, dose response (AID 1347062; cut-off not given, nearly all actives have AC50 up to about 27 µM); conditions: JHH-DIPG-1 viability, CellTiter-Glo ATP luminescence
[3] = viability loss in pontine glioma line – cell-based, SU-DIPG-XXV, MIPE5.0, CellTiter-Glo, qHTS, dose response (AID 1347065; cut-off not given, nearly all actives have AC50 up to about 26 µM;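 also: cells exposed to compound for 48 hours before ATP readout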); conditions: CellTiter-Glo ATP luminescence
[4] = JHH-DIPG-1 glioma cell viability, MIPE5.0 library, CellTiter-Glo luminescence, qHTS (AID 1347067; cut-off not given, nearly all actives have AC50 up to about 26 µM;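 also: cells exposed to compound for 48 hours before readout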); conditions: JHH-DIPG-1 glioma viability, CellTiter-Glo ATP luminescence
[5] = growth inhibition of DIPG cells – cell-based, MIPE5.0 library, qHTS (AID 1347068; cut-off not given, nearly all actives have IC50 up to about 30 µM); conditions: SU-DIPG-XXV viability
[6] = viability loss with induced miR-34 in A549 – imaging, A549 dox-inducible miR-34, nuclei and caspase counts, primary screen (AID 1347080;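 active = compounds whose cell count with miR-34 switched on is under 0.7 times the count with it off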); conditions: A549 miR-34 inducible, Hoechst nuclei count, 48 h
[7] = compounds altering HSF1 focus formation in cells – imaging, Selleck Cancer Library (AID 1347162; in the data active = plate-normalised HSF1 focus index below about 0.46); conditions: human cells, HSF1 nuclear foci imaging, at 10 µM; SSMD: measured here: HSF1 foci SSMD mean; cell count: measured here: cell number; plate-normalised HSF1 focus index: stronger effect = lower value
[8] = MELAS cybrid and Rieske KO viability enhancers – cell-based, MELAS cybrids, Rieske KO mouse fibroblasts, CellTiter-Glo, primary screen (AID 1508586;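 active = mean z-score across replicates of 1.96 or higher in either the MELAS or the Rieske mutant cell line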;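 also: z relative to plate mean and SD of compound and empty wells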); conditions: low glucose
[9] = drug combination growth inhibition, ovarian cancer – cell-based, oncology-focused library, rucaparib conditional, profiling panel (AID 1508598); conditions: patient-derived ovarian cancer cells, CellTiter-Glo viability, 144 h, stronger effect = lower value
[10] = growth inhibition of DIPG cells – cell-based, MIPE4.0 library, CellTiter-Glo luminescence, qHTS (AID 1347066; cut-off not given, nearly all actives have AC50 up to about 30 µM;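 also: cells exposed to compound for 48 hours before readout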); conditions: SU-DIPG-VI viability, CellTiter-Glo ATP luminescence
[11] = viability loss in pontine glioma line – cell-based, SU-DIPG-XIII, MIPE5.0, CellTiter-Glo, qHTS, dose response (AID 1347064; cut-off not given, nearly all actives have AC50 up to about 23 µM); conditions: CellTiter-Glo ATP luminescence

Cn1cc(-c2ccc3nnc(C(F)(F)c4ccc5ncccc5c4)n3n2)cn1
6920: cell count [7]
0.881: fold change ([6]; measured here: relative caspase fold change +Dox/-Dox)
active: viability ([9]; at 0.000305 µM, OCI-C5x cells, without rucaparib) 90.8% | viability ([9]; at 0.000305 µM, OCI-P5x cells, without rucaparib) 89.6% | viability ([9]; at 0.00122 µM, OCI-P5x cells, without rucaparib) 98.1% | viability ([9]; at 0.0195 µM, OCI-P5x cells, without rucaparib) 98.3% | viability ([9]; at 0.313 µM, OCI-P5x cells, without rucaparib) 95.6% | viability ([9]; at 5 µM, OCI-P5x cells, with rucaparib 20 µM, 100% = cells with rucaparib alone) 97%
0.567: z-score ([8]; Rieske KO mouse fibroblast survival, CellTiter-Glo 72 h)
8080: cell count ([6]; measured here: total cells without miR-34 induction)
6960: cell count ([6]; measured here: total cells with miR-34 induction, stronger effect = lower value)
2.73: SSMD [7]
inactive: outcome [1] | outcome [2] | outcome [3] | outcome [4] | outcome [5] | fold change ([6]; stronger effect = lower value, cell number ratio, induced over uninduced) 0.861 | plate-normalised HSF1 focus index [7] 1.14 | z-score ([8]; MELAS cybrid survival, CellTiter-Glo 48 h, stronger effect = higher value) -0.414 | viability ([9]; at 0.000305 µM, OCI-C5x cells, with rucaparib 10 µM, 100% = cells with rucaparib alone) 113% | viability ([9]; at 0.000305 µM, OCI-P5x cells, with rucaparib 20 µM, 100% = cells with rucaparib alone) 102% | viability ([9]; at 0.00122 µM, OCI-C5x cells, with rucaparib 10 µM, 100% = cells with rucaparib alone) 123% | viability ([9]; at 0.00122 µM, OCI-C5x cells, without rucaparib) 106% | viability ([9]; at 0.00122 µM, OCI-P5x cells, with rucaparib 20 µM, 100% = cells with rucaparib alone) 104% | viability ([9]; at 0.00488 µM, OCI-C5x cells, with rucaparib 10 µM, 100% = cells with rucaparib alone) 118% | viability ([9]; at 0.00488 µM, OCI-C5x cells, without rucaparib) 109% | viability ([9]; at 0.00488 µM, OCI-P5x cells, with rucaparib 20 µM, 100% = cells with rucaparib alone) 107% | viability ([9]; at 0.00488 µM, OCI-P5x cells, without rucaparib) 101% | viability ([9]; at 0.0195 µM, OCI-C5x cells, with rucaparib 10 µM, 100% = cells with rucaparib alone) 116% | viability ([9]; at 0.0195 µM, OCI-C5x cells, without rucaparib) 114% | viability ([9]; at 0.0195 µM, OCI-P5x cells, with rucaparib 20 µM, 100% = cells with rucaparib alone) 106% | viability ([9]; at 0.0781 µM, OCI-C5x cells, with rucaparib 10 µM, 100% = cells with rucaparib alone) 110% | viability ([9]; at 0.0781 µM, OCI-C5x cells, without rucaparib) 110% | viability ([9]; at 0.0781 µM, OCI-P5x cells, with rucaparib 20 µM, 100% = cells with rucaparib alone) 104% | viability ([9]; at 0.0781 µM, OCI-P5x cells, without rucaparib) 102% | viability ([9]; at 0.313 µM, OCI-C5x cells, with rucaparib 10 µM, 100% = cells with rucaparib alone) 120% | viability ([9]; at 0.313 µM, OCI-C5x cells, without rucaparib) 112% | viability ([9]; at 0.313 µM, OCI-P5x cells, with rucaparib 20 µM, 100% = cells with rucaparib alone) 105% | viability ([9]; at 1.25 µM, OCI-C5x cells, with rucaparib 10 µM, 100% = cells with rucaparib alone) 133% | viability ([9]; at 1.25 µM, OCI-C5x cells, without rucaparib) 123% | viability ([9]; at 1.25 µM, OCI-P5x cells, with rucaparib 20 µM, 100% = cells with rucaparib alone) 107% | viability ([9]; at 1.25 µM, OCI-P5x cells, without rucaparib) 104% | viability ([9]; at 5 µM, OCI-C5x cells, with rucaparib 10 µM, 100% = cells with rucaparib alone) 130% | viability ([9]; at 5 µM, OCI-C5x cells, without rucaparib) 137% | viability ([9]; at 5 µM, OCI-P5x cells, without rucaparib) 104%

O=C(OCC#CCSc1nnc(-c2cccc3ccccc23)o1)c1cc2ccccc2s1
inactive: outcome [1] | outcome [2] | outcome [10]

C=C1c2cccc(O)c2C(O)=C2C(=O)[C@@]3(O)C(O)=C(C(N)=O)C(=O)[C@@H](N(C)C)[C@@H]3[C@@H](O)[C@H]12
inactive: outcome [1] | outcome [2] | outcome [11] | outcome [3] | outcome [10] | outcome [5]

O=C(NC[C@H]1CN(c2ccc(N3CCOCC3=O)cc2)C(=O)O1)c1ccc(Cl)s1
inactive: outcome [1] | outcome [2] | outcome [10] | outcome [4] | outcome [5]

CCCn1c(=O)c2[nH]c(C34CC5CC3C[C@@H](C5)C4)nc2n(CCC)c1=O
inactive: outcome [1] | outcome [2] | outcome [10] | outcome [5]
